# Compound activity (PubChem)
# gsp antagonist – antagonizes gsp, the McCune-Albright syndrome mutation. gsp-mutant cells, cAMP HTRF, 30 min. Potency, µM (doses to about 76.9 µM), for inactives: at the top dose activity change, negative = inhibition, most hits filed as inhibitors. 340,000 tested, 0.4% active. AID 624288; calls by dose curve; cell line not stated here;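 further: intracellular cAMP measured with PDE inhibitor Ro 20-1724 present during compound exposure; potency means the concentration at half of the fitted maximal effect; on the % scale 0 is the no-effect control and ±100 the full control effect; nearly all actives have a fitted effect of over 65% in size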
#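 HTRF cAMP measurement after 30 min RT detection following 30 min, 37C compound treatment alongside […] (added as 300 uM solution) in G418-selected cells seeded at 2000/well and grown 16–24 h.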
# Giardia killer – Giardia lamblia killing. activity change, % at 7.66 µM, hits read low. Giardia lamblia trophozoite viability. 340,000 tested, 0.15% active; in the data active means activity change below about -80%; inconclusive means between about -30% and that limit;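 further: parasites exposed to compound for two days anaerobically before the ATP read; on the % scale 0 is the no-effect control and ±100 the full control effect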
#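 Giardia lamblia trophozoites (100 cells/well) were incubated with compounds for 48 h at 37 deg C under anaerobic conditions. Viability was read as ATP content by one-step luminescence after 15-30 min at room temperature.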
# RXFP1 antagonist – blocks the human relaxin receptor RXFP1. Q9HBX9. HEK293-RXFP1, relaxin-stimulated cAMP HTRF, 30 min; hits give low values. activity change, negative = inhibition, % at 57.5 µM. 350,000 tested, 0.59% active. AID 1259400;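 active means activity change of -60% or lower, but not beyond a set lower limit; inconclusive means change between -60% and -40%, or beyond the set limit; inactive means change above -40%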; further: on the % scale 0 is the no-effect control and ±100 the full control effect
# RXFP1 agonist – agonists of human relaxin receptor RXFP1; HEK293T-RXFP1 cAMP TR-FRET, 30 min; response scale: percent of porcine relaxin response, buffer zero; Potency, µM (series often up to 57.5 µM), for the others: at the highest dose activation, most hits filed as activators; 370,000 tested, 0.3% active; active means well fitted activation curve with a large enough effect; inconclusive means small, poorly fitted or top-dose-only effect; further: potency means the concentration at half of the fitted maximal effect; on the % scale 0 is the no-effect control and ±100 the full control effect; nearly all actives have a fitted effect of over 60% in size
#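 HEK293T cells stably expressing RXFP1 were pretreated with the PDE4 inhibitor Ro 20174, exposed to compounds for 30 min at 37C, lysed, and cAMP was read by TR-FRET. Data normalized to buffer (basal) and 29 nM porcine relaxin (100%).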
# FBPA coupling cs – counter-screen for Giardia aldolase inhibitors: coupling enzyme system | coupling enzyme system counterscreen, AmpLite Red fluorescence | activity change, negative = inhibition, % at 58.2 µM, hits read low | 290,000 tested, 0.67% active; in the data active means activity change below about -30%; further: on the % scale 0 is the no-effect control and ±100 the full control effect
#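 Counterscreen lacking aldolase: glyceraldehyde-3-phosphate coupling-enzyme reagent preincubated 10 min at RT with compound (at 57.5 uM final), then substrate/coupling system with AmpLite Red added; fluorescence read at 525/598 nm after 20 min RT.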
# gsp agonist – agonists of gsp mutant (McCune-Albright syndrome) | 340,000 tested, 0.13% active | gsp mutant cells, cAMP HTRF, 30 min | AID 624287 | Potency, µM (doses to about 76.9 µM), for the others: at the top dose activation (cAMP increase), most hits filed as activators; active means well fitted activation curve with a large enough effect; inconclusive means small, poorly fitted or top-dose-only effect, or another doubt; inactive means no such curve, though single readings can be large or run the other way; cell line not stated here;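 further: phosphodiesterase inhibitor Ro 20-1724 added with compounds to block cAMP breakdown; potency means the concentration at half of the fitted maximal effect; nearly all actives have a fitted effect of over 60% in size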
#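 Cells stably selected in G418 were plated at 2000/well, grown 16-24 hr, then given compounds in DMSO with the PDE inhibitor […] (300 uM solution added) for 30 min at 37C; cAMP was read by HTRF.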
# * hit, by the source's call; ? = inconclusive; . = no result shown; [ ] = another dose, or the depositor's remark. An excerpt weighted towards active compounds, which were near 1.6% of everything screened.
SMILES,gsp antagonist,Giardia killer,RXFP1 antagonist,RXFP1 agonist,FBPA coupling cs,gsp agonist
CC1CCC(C(C)C)C(OC(=O)Cn2c(-c3ccc(F)cc3)[n+](C)c3ccccc32)C1 (stereo not given),8%,-1,?,0%,-1,-2%[15.4 µM]
O=C(Cc1csc(N2CCOCC2)n1)N/N=C/c1ccc(O)c(O)c1O,-7%,-8,4,0%,-61*,-17%[15.4 µM]
Cc1ccccc1N/C(=N/S(=O)(=O)c1ccccc1)c1ccc(F)cc1,-2%,24,17,0%,0,8%
CC(=O)OCCN1c2ccccc2Sc2cnccc21,.,.,-2,.,.,-2%
CCc1ccc(Nc2n[n+](-c3ccccc3)c(-c3c(Cl)cccc3Cl)s2)cc1,32µM*,19,.,1%,-8,.
Cc1cc(=O)[nH]c(SCC(=O)C23CC4CC(CC(C4)C2)C3)c1C#N,35µM*,9,17,1%,-2,19%
CC(=O)NC(Cc1ccc(F)cc1)C(=O)NC1CCN(C(=O)NCc2ccccc2)CC1 (stereo not given),5%,34,-4,3%,2,?
O=C(CN1C(=O)C2CCCCC2C1=O)Nc1nc(-c2ccc(F)cc2)cs1 (stereo not given),-31%,9,?,2%,.,?
Cc1nc2cccnc2n1-c1cccc(C(=O)N2CCN(c3cccc(Cl)c3)CC2)c1,.,.,-64*,19%,.,.
CSCC[C@H](NC(=O)[C@@H]1CCCN1C(=O)[C@H](CCCN=C(N)N)NC(=O)[C@H](CC(C)C)NC(=O)[C@@H]1CCCN1C(=O)[C@@H](NC(=O)[C@@H](N)CCC(N)=O)C(C)C)C(=O)N[C@H](C(=O)N[C@@H](Cc1ccc(O)cc1)C(=O)N[C@@H](CCCCN)C(=O)O)[C@@H](C)O,.,.,.,.,2,.
CSc1nsc2nc(=O)c(/C=C3\C=Nc4ccccc43)c(N)n12,32µM*,-13,-20,-3%,-1,-4%
COc1cc(O)c2c(c1)oc(=O)c1c3cc(O)c(O)cc3oc21,.,.,.,.,-17,.
CCOC(=O)c1c(-c2ccc(OC)c(OC)c2)csc1NC(=O)C1CCCO1 (stereo not given),25µM*,-2,-16,1%,1,-4%[15.4 µM]
O=C(COc1ncnc2scc(-c3ccccc3)c12)NCCN1C(=O)CSC1=O,.,.,.,11µM*,-2,.
C=C(C)C(O)/C=C/C=C/c1ccccc1 (stereo not given),.,.,.,.,0,.
O=C(O)c1ccc(S(=O)(=O)/N=C2\C=C(Nc3ccccc3F)C(=O)c3ccccc32)cc1,?,-3,1,3%,-45*,?
O=C(CCc1nnc2ccc(N3CCC4(CC3)OCCO4)nn12)NCc1ccc(F)cc1,3%,24,22,16µM*,-2,?
CC(C)CO/N=C1/C[C@@H](O)[C@@H](O)[C@@H]2[C@@H]3C(=O)N(c4cccc(Oc5ccccc5)c4)C(=O)[C@H]3CC[C@H]12,.,.,.,.,0,.
COc1ccc(-c2nnc3ccc(SC(C)C)nn23)cc1OC,.,-1,.,.,.,.
Cc1cc(NC(=O)COc2cccc3cccnc23)no1,.,.,.,-1%,-32*,.
COC(=O)c1ccccc1NC(=O)C1=CC(c2ccc(C)cc2)=NS(=O)(=O)N1C,.,.,-15,-4%,.,.
CCCCCCCCCCOc1cc(OCCCCCCCCCC)cc(N(CC(=O)O)CC(=O)O)c1,.,.,.,.,6,.
Cc1ccc(-c2nnc(Nc3ccc4c(c3)OCO4)c3ccccc23)cc1S(N)(=O)=O,28µM*,-11,-20,1%,-7,-1%[15.4 µM]
Cc1cc(Cc2cc(C)c(O)c(CO)c2)cc(CO)c1O,3%,-2,-18,.,.,-2%
CCCCNc1c(-c2ccc(OC)c(SC(C)CC)c2)nc2ccc(C)cn12 (stereo not given),28µM*,-14,.,.,.,.
COc1ccccc1NC(=O)c1ccc([N+](=O)[O-])o1,-10%,-96*,12,.,.,-7%
Cc1cccc2sc(NNC(=O)C3=COCCO3)nc12,.,2,-61*,-2%,1,-5%[15.4 µM]
CCCCc1nc2c(c3c1C[C@H](C)OC3)CN(C(=O)COC)CC2,.,.,.,.,1,.
